Source: PubChem BioAssay (National Center for Advancing Translational Sciences (NCATS))
NPC1 prom act – NPC1 promoter activation. AID 485313. 320,000 tested, 2.4% active. Huh7 NPC1 promoter luciferase reporter, 24 h. Potency, µM (doses to about 9.22 µM), for the others: at the highest dose activation, actives largely listed as activators; note: % of control where 0% means no effect; nearly all actives have a fitted effect of over 60% in size
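Cells: Huh7 expressing luciferase under the NPC1 promoter, 1500/well. Seeded 2 h, compound added, incubated 24 h at 37 °C. Luciferase reagent, 10 min ambient, then luminescence.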
ELG1 genotox – inducers of genotoxicity in HEK293T ELG1-luciferase cells | HEK293T ELG1-luciferase reporter, luminescence, 16 h | AID 504466 | 330,000 tested, 1.3% active | Potency, µM (highest dose often 46 µM), inactives show top-dose activity change, positive = activation, most hits filed as activators; note: % of control where 0% means no effect; nearly all actives have a fitted effect of over 60% in size
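HEK293T cells expressing luciferase-tagged ELG1 were exposed to compound or DMSO vehicle for 16 hr at 37 °C and 5% CO2. Luciferase activity was then measured with ONE-Glo after 30 min at room temperature.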
FLuc counter – inhibits or activates purified firefly luciferase, miR-21 counter-screen; P08659; purified FLuc, Km substrates, luminescence inhibition; Potency, µM (highest dose often 57.5 µM), without a hit: at the top dose activity change, negative = inhibition, actives largely listed as inhibitors; 360,000 tested, 6.9% active; AID 588342;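 note: plate controls were vehicle for no effect and reference inhibitor for full effect; nearly all actives have a fitted effect of over 55% in size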
Target sequence (P08659 whole entry, looked up): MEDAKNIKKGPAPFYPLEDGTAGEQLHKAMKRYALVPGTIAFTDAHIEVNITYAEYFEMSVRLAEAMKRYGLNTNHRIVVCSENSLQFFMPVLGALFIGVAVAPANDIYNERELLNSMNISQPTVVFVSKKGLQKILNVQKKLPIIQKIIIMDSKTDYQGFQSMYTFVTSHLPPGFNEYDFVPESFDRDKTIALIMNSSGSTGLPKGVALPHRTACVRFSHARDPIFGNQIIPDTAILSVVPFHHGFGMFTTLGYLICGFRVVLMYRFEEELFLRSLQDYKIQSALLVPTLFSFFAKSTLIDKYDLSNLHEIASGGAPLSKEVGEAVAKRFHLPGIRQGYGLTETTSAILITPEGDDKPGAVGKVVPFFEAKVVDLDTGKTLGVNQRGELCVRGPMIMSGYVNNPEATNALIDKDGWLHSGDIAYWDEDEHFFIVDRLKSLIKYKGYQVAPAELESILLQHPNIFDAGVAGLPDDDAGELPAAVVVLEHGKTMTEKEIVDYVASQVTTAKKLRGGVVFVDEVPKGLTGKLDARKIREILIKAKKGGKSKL
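Biochemical qHTS of compounds, final roughly 60 µM downward over six points, against 10 nM purified firefly luciferase using Km concentrations of substrates (10 uM D-luciferin, 10 uM ATP) in Tris acetate pH 7.5 buffer; luminescence output.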
SMN2 splice up – increases expression of the SMN2 splice variant. HEK293 SMN2-luciferase splicing reporter, luminescence, 30-36 h. Potency, µM (titrated, usually from 46.1 µM), inactives show at the top dose activity change, positive = activation, actives largely listed as activators. 210,000 tested, 2.8% active; note: % of control where 0% means no effect; nearly all actives have a fitted effect of over 55% in size
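HEK293 cells carry an SMN2 […]–luciferase reporter in which exon 7 inclusion puts luciferase in frame. Cells were plated 10-12 h before compound addition, then incubated 30-36 h at 37C. ONE-Glo luminescence was read; sodium butyrate at 4.5 mM final served as control.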
Rab9 promoter act – Rab9 promoter activation. Huh7 Rab9 promoter-luciferase reporter, luminescence, 24 h. 320,000 tested, 2.8% active. Potency, µM (top dose mostly 9.22 µM), inactives show at the highest dose activation, negative = inhibition, usual class: activators; note: % of control where 0% means no effect; nearly all actives have a fitted effect of over 60% in size
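Promoter activation is measured as luciferase luminescence in Huh7 cells stably transfected with a Rab9 promoter–luciferase construct, following 24 h compound exposure at 37 °C and 10 min reagent incubation at ambient temperature.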
KinaseGlo FLuc – blocks Kinase-Glo luciferase, a counter-screen artifact | Q27757 | Kinase-Glo luciferase, ATP luminescence, 8 min | Potency, µM (series often up to 38.3 µM), for inactives: at the highest dose activity change, negative = inhibition, hits mostly inhibitors | 200,000 tested, 0.28% active | AID 1379; note: % is set by controls: 0 for no effect and ±100 for the full control effect; nearly all actives have a fitted effect of over 60% in size
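Light output from Kinase-Glo luciferase with luciferin and 10 uM ATP in 50 mM imidazole pH 7.2, KCl, MgCl2, Tween 20, BSA; compound pin-delivered, 8-min ambient incubation, then luminescence read.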
Active calls of the source: *; ? = inconclusive; / = not tested or not shown; ! = not active in a repeat; [ ] = remark or other dose. Most compounds without a hit are left out; they make up all but 7.5% or so of the library. Calls come from the whole dose curve; as a rule, active = well fitted curve in the direction sought with a large enough effect; inconclusive = small, poorly fitted or top-dose-only effect, or another doubt; inactive = no such curve, though single readings can be large; an effect the other way counts as inactive or inconclusive. Potency is the fitted concentration of half-maximal effect.

SMILES	NPC1 prom act	ELG1 genotox	FLuc counter	SMN2 splice up	Rab9 promoter act	KinaseGlo FLuc
CCSc1ncc(/C=N/Nc2ccc([N+](=O)[O-])cc2)n1C	0.79µM*	?	?	?	0.71µM*	-1%
Cc1ccc(NC(=O)c2c(Cl)n(C)c3ccccc23)cc1	?	11%	3.4µM*	?	23%	-1%
CC(=O)Nc1nc(C)c(-c2csc(Nc3cccc(C(C)=O)c3)n2)s1	-20%	0%	?	/	0.71µM*	/
O=C1C(=O)N(CCCN2CCOCC2)C(c2ccc([N+](=O)[O-])cc2)/C1=C(/O)c1ccc2c(c1)OCO2 (stereo not drawn)	-3%	5%	-11%	/	5%	/
Cc1ccc(-n2c(O)c(/C=N/Nc3ccc(S(=O)(=O)N4CCOCC4)cc3[N+](=O)[O-])c3ccccc3c2=O)c(C)c1	-7%	-14%	24µM*	-99%	-15%	?
COc1ccc(CCN(C)CC(=O)Nc2cc(C)nc3ccccc23)cc1OC	-2%	-12%	-2%	/	-4%	/
CCOc1ccc2c(c1)c(=O)c(C(=O)c1ccc(CC)cc1)cn2CC(=O)Nc1cccc(Cl)c1	/	/	-3%	-5%	/	/
Cc1ccc2c(c1Br)C(O)(CC(=O)c1ccc(F)cc1)C(=O)N2 (stereo not drawn)	/	/	-6%	/	/	/
Cc1noc(NS(=O)(=O)c2ccc(NC(=O)c3ccc(OC(C)C)cc3)cc2)c1C	-1%	3%	13µM*	/	1%	-3%
CN(C)c1cc2c(cc1NC(=O)c1ccccc1Cl)n(C)c(=O)n2C	-4%	8%	3%	/	-7%	/
CC(C)Sc1nnc(NC(=O)c2ccc3c(c2)OCO3)s1	2.2µM*	?	5.4µM*	/	1.4µM*	/
CCC(=O)Nc1ccccc1C(=O)OCC(=O)Nc1ccc(S(N)(=O)=O)cc1	0%	-3%	2%	18%	2%	2%
Oc1ccc(Cl)cc1-c1cc(-c2ccco2)[nH]n1	28%	-4%	19µM*	3%	26%	-2%
C(=N\Nc1nc(Nc2ccccc2)nc(Nc2ccccc2)n1)/c1cccnc1	3%	-6%	?	3%	4%	-3%
Cc1cc(C)n2nc(-c3ccc(Cl)cc3)cc2n1	4µM*	15µM*	3.8µM*	/	3.5µM*	/
COc1ccc(OC)c(-c2nn(-c3ccccc3)cc2C(=O)N2CCc3ccccc3C2)c1	-2%	0%	2%	/	1%	/
Cc1scc(C(=O)N/N=C/c2ccc(OC(C)C)cc2)c1C	29%	?	6.7µM*	?	?	-6%
Cc1ccccc1C(=O)Nc1ccc2c(c1)OCCO2	0.5µM*	1.8µM*	2.4µM*	/	0.4µM*	/
Cc1nc2ccc(NC(=O)CS(=O)(=O)c3ccccc3)cc2s1	?	?	15µM*	/	?	/
COc1cc(C(=O)Oc2ccccc2/C=N/NC(=O)c2ccc(Cl)cc2Cl)cc(OC)c1OC	3.5µM*	15%	?	?	?	4%
CCC(=O)Nc1cccc(C2=NOC3(C2)C[C@@H](C(N)=O)N(C(=O)COc2ccc(Cl)cc2)C3)c1 (stereo partly drawn)	-5%	3%	-4%	/	-4%	/
CCCn1ncc(CN2CCC(n3nccc3NC(=O)CCc3ccccc3)CC2)c1C	2%	0%	1%	/	-1%	/
O=C(CN1C(=O)NC2(CCOc3ccccc32)C1=O)NCc1ccccc1 (stereo not drawn)	/	-1%	/	/	/	/
CCC(=O)/C=C1/Sc2ccc(OC)cc2N1CCO	-1%	0%	-4%	/	-16%	-4%
COc1ccc2c(c1OC)C(=O)N1c3ccccc3COC21 (stereo not drawn)	3.5µM*	?	3.4µM*	14µM*	1.8µM*	-10%
SMILES	NPC1 prom act	ELG1 genotox	FLuc counter	SMN2 splice up	Rab9 promoter act	KinaseGlo FLuc
Oc1ccccc1-c1cc(-c2ccco2)[nH]n1	-2%	5.8µM*	9.5µM*	?	15%	-4%
COc1ccc(Cl)cc1NC(=O)c1c(C(=O)Nc2cccc(C)c2C)sc2nc(C)cc(=O)n12	/	/	1%	-4%	/	/
O=C(NCc1cccc(F)c1)c1ccc2nc(N3CCOCC3)sc2c1	-6%	8%	1%	/	0%	/
O=C(N/N=C/c1ccccn1)c1ccc([N+](=O)[O-])cc1	-2%	9%	19µM*	4%	5%	-4%
O=C(/C=C/c1ccc(Cl)cc1)NCc1cccs1	8%	16%	15µM*	4%	12%	-1%
O=C(Nc1ccc(F)c(F)c1)C1CCCN1S(=O)(=O)c1cccc2nsnc12 (stereo not drawn)	/	/	5%	-16%	/	/
CCc1ccc(S(=O)(=O)NCCc2csc3nc(-c4ccccc4)nn23)s1	/	/	-14%	/	/	/
O/N=C/c1cc(Br)ccc1OCc1cccc(F)c1	3%	-1%	?	-17%	3%	0%
Cc1c(C(=O)Nc2ccc(Oc3ccccc3)cc2)sc2nc3n(c(=O)c12)CCC3	3%	-4%	?	-38%	0%	-4%
COc1ccc(NC(=O)CSC2=Nc3ccccc3N=C(c3ccc(F)cc3)C2)cc1OC	/	/	-2%	/	/	/
NC(=O)c1cc(NC(=O)CCNS(=O)(=O)c2cccc(C(F)(F)F)c2)cc(C(N)=O)c1	1%	-1%	-2%	/	2%	/
CCN(CC)c1ccc2nc3ccc(N)cc3[n+](-c3ccccc3)c2c1	-36%	-3%	13µM*	/	-34%	/
COc1cccc(NC(=O)c2sc3nc4n(c(=O)c3c2C)CCC4)c1	?	?	19µM*!	/	4µM*	/
CCOc1cc(/C=N\NC(=O)Cc2ccccc2)ccc1OCC(=O)Nc1ccc(C)c(C)c1	-6%	12%	2%	6%	-10%	-3%
CCCCOC(=O)c1ccc(NC(=O)c2ccccc2OC)cc1	-3%	0%	?	-44%	1%	-7%
S=C(NCCN1CCOCC1)Nc1ccc(-c2nc3ccccc3[nH]2)cc1	25%	-4%	?	0%	?	-1%
O=C(CNc1ccccc1)N/N=C/c1ccc2c(c1)OCCO2	2%	1%	9.5µM*	?	0%	4%
NC(=O)c1ccccc1NC(=O)Nc1cccc(Cl)c1Cl	0%	5%	-12%	5%	-3%	0%
COc1cc(/C=N/NC(=O)c2ccccn2)ccc1OC(=O)c1cccs1	?	?	13µM*	/	21%	/
Cc1ccc(CNC(=O)CCS(=O)(=O)c2ccc3c(c2)CC(C)N3C(=O)C2CC2)cc1 (stereo not drawn)	-2%	3%	6%	/	-2%	/
CCCCCOc1ccc(CSc2ncn[nH]2)cc1	?	?	12µM*	11µM*	2.5µM*	1%
Cc1cc(/C=N/Nc2ncnc(N)c2[N+](=O)[O-])c(C)n1-c1ccccc1	?	?	0.076µM*	/	-18%	/
O=C(c1ccc2ccccc2c1)N1CCCC1	-2%	9%	3%	/	-5%	/
Cc1ccc(NC(=O)c2ccc(F)cc2)cc1S(=O)(=O)N1CCCCCC1	3%	-10%	?	-36%	-10%	4%
CN(C)C(=O)c1cn(-c2ccccc2)nc1-c1cc2ccccc2oc1=O	0%	-4%	-5%	21%	0%	1%
O=C(COC(=O)C1CC1)c1c[nH]c2ccccc12	?	?	12µM*	?	?	-7%
